Source: PubChem (National Center for Advancing Translational Sciences (NCATS))
The sample as a whole holds a higher share of hits than the screen did.
Lassa entry inh = Lassa virus entry inhibition; Lassa virus pseudotype entry inhibition, cell reporter; Potency, µM (top dose mostly 37.9 µM), inactives show top-dose activity change, negative = inhibition, most hits filed as inhibitors; hit rate 1.2% among 300,000; calls by dose curve; tested in HEK293 cells; note: potency is the fitted concentration of half-maximal effect; % is set by controls: 0 for no effect and ±100 for the full control effect; nearly all actives have a fitted effect of over 50% in size
Vaccinia Venus = inhibitors of vaccinia virus (Venus reporter). Vaccinia virus Venus reporter expression, fluorescence. Potency, µM (top dose mostly 36.5 µM), for the others: top-dose activity change, negative = inhibition, hits mostly inhibitors. hit rate 0.46% among 330,000; calls by dose curve; tested in A549 cells; note: potency is the fitted concentration of half-maximal effect; % is set by controls: 0 for no effect and ±100 for the full control effect; nearly all actives have a fitted effect of over 30% in size
Shiga inhibitor = Shiga toxin inhibition. inhibition, % at 38.7 µM. Vero cells, Shiga toxin protein synthesis inhibition reporter. AID 2315. hit rate 9.2% among 290,000; in the data active = inhibition mostly above about 28%, no sharp cut-off; inactive = mostly below about 43%; note: 0% is about no effect
Cycloheximide cs = affects cycloheximide protein synthesis inhibition readout, counter-screen. max response, %. hit rate 12% among 300,000. cell reporter, cycloheximide protein synthesis inhibition counterscreen; in the data active = max response mostly above about 13%, no sharp cut-off; inactive = mostly below about 14%; note: read at 38.3 µM for the half of the compounds with a filed dose; 0% is about no effect
Marburg entry inh = Marburg virus entry inhibition | Marburg virus pseudotyped entry inhibition, cell reporter | Potency, µM (series often up to 37.8 µM), without a hit: at the highest dose activity change, negative = inhibition, usual class: inhibitors | hit rate 1.8% among 300,000; calls by dose curve; tested in HEK293 cells; note: potency is the fitted concentration of half-maximal effect; % is set by controls: 0 for no effect and ±100 for the full control effect
Vaccinia mCherry = vaccinia inhibition (mCherry reporter); Vaccinia virus mCherry reporter infection, fluorescence; Potency, µM (doses to about 36.5 µM), inactives show at the highest dose activity change, negative = inhibition, most hits filed as inhibitors; hit rate 0.63% among 310,000; calls by dose curve; tested in A549 cells; note: potency is the fitted concentration of half-maximal effect; % is set by controls: 0 for no effect and ±100 for the full control effect; nearly all actives have a fitted effect of over 35% in size
* marks the source's active call; other numbers are inactive results; i = inactive; ? = inconclusive; . = no result shown; + = active, no number; ! = not confirmed by another sample; [ ] = dose if it differs, or a comment.

SMILES	Lassa entry inh	Vaccinia Venus	Shiga inhibitor	Cycloheximide cs	Marburg entry inh	Vaccinia mCherry
Cc1cc(C)c(C)c(OCC(=O)NCC2CCCO2)c1 (stereo unspecified)	8%	.	-4	2	-5%	.
O=c1[nH]/c(=C/c2ccc3c(c2)OCO3)c(=O)[nH]/c1=C/c1ccc2c(c1)OCO2	.	-14%	.	.	.	-2%
Cc1ccc2[nH]c(-c3cccc(F)c3)cc(=O)c2c1	-13%	?	+!	15*!	?	?
COc1ccc2[nH]cc(CCCN3C(=O)c4ccccc4C3=O)c2c1	11µM*	-6%	33	-3	?	-8%
CCCCSc1ncnc2c1c(-c1ccccc1)cn2-c1cccc(F)c1	24%[46.1 µM]	-17%	.	.	?	-25%
C[C@H]1C[C@@H](C)O[C@@]2(C1)C(=O)N(CC1CC1)c1ccccc12	.	.	.	.	-21%[14.2 µM]	.
Cc1nn(Cc2c(Cl)cccc2Cl)c(C)c1NC(=O)/C=C/c1cnn(C)c1C	10%[14.3 µM]	1%	-6	-3	0%	-8%
COc1cccc(C2(CC(=O)N3CCCOc4c(cccc4OC)C3)CC(=O)N(C)C2=O)c1 (stereo unspecified)	.	-12%	.	.	.	i
O=C(COc1ccc(Br)cc1Cl)NC(=S)N1CCc2ccccc21	?	-11%	50*	35*	1%[46.1 µM]	-4%
Cc1ccc(OCC(=O)NCC(c2ccc(Cl)cc2)N2CCCCC2)cc1 (stereo unspecified)	21%[46.1 µM]	-7%	.	.	?	-9%
CC(C)c1ccc(NC(=O)CCc2ccccc2)cc1	?	?	136*	56*	-22%	-24%
O=C(Nc1sc2c(c1C(=O)NCc1ccco1)CCCC2)c1cc(=O)c2cc(Cl)ccc2o1	-1%[46.1 µM]	-2%	.	.	2%[46.1 µM]	6%
CC(C)(Cl)C1Cc2cc3ccc(=O)oc3cc2O1 (stereo unspecified)	18%	-18%	47*	31*	15%	-2%
C=CCC(CC=C)(CNC(=O)C(=O)Nc1cccc(C(F)(F)F)c1)c1ccccc1	21%[46.1 µM]	-13%	.	.	12%[46.1 µM]	-16%
O=C(CCCc1ccccc1)Nc1ccccc1C(F)(F)F	?	-12%	.	13*	5%[46.1 µM]	-25%
Cc1cc2nc(-c3ccc4c(c3)CCC4)ccn2n1	0%[46.1 µM]	-15%	46*	20*	?	-16%
CC1CC(C)CN(S(=O)(=O)c2ccc(C(=O)Nc3sccc3C(N)=O)cc2)C1 (stereo unspecified)	.	?	-2	-1	.	-4%
O=C1N=C(N2CCOCC2)S/C1=C\c1cccs1	.	-21%	39*	22*	3%	0%
NCCc1c(-c2ccccc2)n(-c2ccccc2)c2ccccc12	-28%[46.1 µM]	?	-20	-5	13µM*	?
Cc1ccc2nc(SCc3ccc([N+](=O)[O-])cc3)[nH]c2c1	6%	.	73*	40*	-21%	.
CCOCCn1c(=NC(=O)CSCC(=O)Nc2cc(C)on2)sc2cc(OC)ccc21	.	.	19	1	.	.
Cc1[nH]c2ccccc2c1C(=O)COc1ccccc1	12%	.	49	15*	28%	.
N#C/C(=C\c1ccc(OCc2ccccc2)cc1)C(=O)Nc1nc2c(s1)CCN(Cc1ccccc1)C2	11%	-2%	4	20*	?	-13%
C[C@@H]1C[C@H]2OC(=O)C3(CO3)[C@H]2[C@H](O)[C@]2(C)C(=O)C3OC3[C@@H]12 (stereo partly specified)	.	.	40*	21*	.	.
COc1ccc(CNc2oc(/C=C/c3cc(OC)c(OC)c(OC)c3)nc2C#N)cc1	?	-19%	.	.	-15%[46.1 µM]	-22%
SMILES	Lassa entry inh	Vaccinia Venus	Shiga inhibitor	Cycloheximide cs	Marburg entry inh	Vaccinia mCherry
Cc1ccc(S(=O)(=O)C(c2ccccc2)c2c(C)noc2C)cc1 (stereo unspecified)	0%	-15%	2	-3	0.63µM*	-10%
Cc1cc2nc(C3CCCN(C(=S)Nc4ccccc4)C3)[nH]c2cc1C (stereo unspecified)	?	-28%	59	35*	-5%	-14%
CCCCOC(=O)c1sc2nc(C)cc(C)c2c1N	?	-11%[7.34 µM]	48*	27*	?	-10%[7.34 µM]
Cn1ccsc1=NC(=O)c1ccccc1OC(F)F	5%[46.1 µM]	-2%	-22	9	19%[46.1 µM]	i
COc1cc2c(cc1OCc1ccccc1)/C(=C/C(=O)OCc1ccccc1)OC2	.	-26%	.	.	.	-15%
CC1=NN(C(=O)c2csc(C)c2C)C(O)(C(F)(F)F)C1 (stereo unspecified)	10%	-5%	47*	37*	?	i
COc1cc(-c2noc(-c3ccccc3C(=O)NCc3ccco3)n2)cc(OC)c1OC	?	-10%	28	12	?	.
CCOC(=O)c1sc(=NC(=O)c2cccc(Br)c2)n(C)c1C	?	-5%	18	20*	-27%[46.1 µM]	-17%
CCc1cccc(NC(=S)N2CCC(c3ccccc3)C2)c1 (stereo unspecified)	?	-11%	74*	65*	?	-14%
CSc1ccccc1OC1CCN(Cc2ccccc2)CC1	?	-10%	-14	-6	?	-20%
O=C(NNC(=O)c1cccc(Br)c1)Nc1ccc(Cl)cc1	0%	-6%	-9	-4	?	9%
CC(=O)c1ccc(Nc2c3c(nc4ccccc24)CCCC3)cc1	.	.	-10	1	.	.
COC(=O)c1cc(S(=O)(=O)NCC2CCN(Cc3ccccc3F)CC2)c[nH]1	?	-7%	-3	-1	.	-6%
Cc1ccc(-c2cnc(C(O)c3ccc(Cl)c(Cl)c3)[nH]2)cc1 (stereo unspecified)	.	4%	.	.	.	1%
CC1CCN(Cc2nc(-c3ccccc3)no2)CC1	4%	-10%	25	23*	?	i
CCc1nnc(NS(=O)(=O)c2ccc(NC(=O)/C=C/c3ccc(OC)cc3OC)cc2)s1	3%	-15%	21	-5	16%	i
NC(=O)c1ccccc1NC(=O)c1ccc2ccccc2c1	?	-18%	79*	57*	?	-29%
O=C(CSc1ncnc2ccccc12)c1cccs1	?	?	31	14	?	-27%
O=C(O)c1cccc(N=NN2CCOCC2)c1	-3%	-10%	39	18*	?	4%
Cc1cccc(NC(=O)c2cnccn2)c1	10%	-2%	.	17*	-14%	-11%
CCOC(=O)c1c(NC(=O)CN(CC)CC)sc2c1CCC2	-27%	-20%	-10	-2	-27%	-1%
O=C(O)C1=CC[C@@H](c2ccc(Cl)cc2)N(S(=O)(=O)c2ccc(Cl)cc2)[C@H]1c1ccc(Br)cc1	.	-28%	.	.	.	-28%
O=C(c1cccc(Cl)c1Cl)N(Cc1ccco1)Cc1cccs1	.	-3%	.	.	.	25%
Cc1cc(C2CCCCC2)n(O)c(=O)c1	.	?	.	.	.	4.5µM*
COc1ccc(NC(=O)CCNS(=O)(=O)c2ccc3c(c2)CCN3C(=O)C2CC2)cc1Cl	-13%[46.1 µM]	-11%	.	.	.	-23%
Cc1cc(N)c(NC2=CC(=O)CC(C)(C)C2)cc1C	3%	-12%	91*	62*	?	-19%
CSc1nsc(SCC(=O)Nc2ccccc2C(=O)O)n1	1%	4%	44*	19*	18µM*	i
COC(=O)Nc1nnc(-c2ccncc2)s1	?	.	5	3	18%	.
CCCCNCC(=O)Nc1ccc(NC(=O)CNCCCC)cc1	-17%	-12%	-18	-3	10µM*	i
CC(NC(=O)c1ccc([N+](=O)[O-])o1)C12CC3CC(CC(C3)C1)C2 (stereo unspecified)	-2%	?	45*	35*	-17%[46.1 µM]	?
